NTR1 ag – agonists of human NTR1, primary screen, imaging, U2OS cells, beta-arrestin-GFP, high content; Neurotensin receptor type 1 (Homo sapiens), P30989; NTR1-U2OS beta-arrestin-GFP spot imaging, agonist mode; activation, % at 20 µM; 330,000 compounds, 0.17% hits; AID 493036, 2011;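 active means activation at or above 40% of the spot to cytoplasm intensity ratio, with at least 20 cells analyzed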;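 further: 0% = DMSO without peptide and 100% = 100 nM NTR1 peptide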
AI-2 QS modul – Vibrio harveyi AI-2 quorum sensing modulators, primary screen, JMH597 strain, luminescence/OD600 ratio; Vibrio harveyi JMH597 AI-2 luminescence/OD600 ratio, 9 h; hits give low values; strain lacks LuxN and CqsS sensors; 0 = neutral-control median; activity change, % at 7.5 µM; 300,000 compounds, 0.4% hits; AID 2094, 2009; in the data active means activity change below about -75%, passing the limit was not always enough;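 further: luminescence divided by OD600 gain over 9 h not by final OD600 alone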
Cardio protect – cardioprotection against H2O2-induced cell death, primary screen, uHTS, H9c2 cells, ATPLite luminescence | H9c2 cardiomyocytes, H2O2 injury protection, 2 h | protection from H2O2 cell death, % at 20 µM | 360,000 compounds, 0.63% hits | AID 588492, 2011;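 active means compounds giving at least 50% protection of heart cells from peroxide-induced death in the single-dose screen, raw or plate-pattern-corrected value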;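 further: 0% = DMSO wells with peroxide and 100% = DMSO wells without peroxide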
AHR activator – AHR activators, primary screen, cell-based, luminescence, luciferase reporter, human; 320,000 compounds, 2.5% hits; activation, % at 5 µM; AHR-responsive luciferase reporter cells; AID 2796, 2010; in the data active means activation above about 47%;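 further: 0% = vehicle wells and 100% = reference agonist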
Target sequence (P35869 whole entry, looked up): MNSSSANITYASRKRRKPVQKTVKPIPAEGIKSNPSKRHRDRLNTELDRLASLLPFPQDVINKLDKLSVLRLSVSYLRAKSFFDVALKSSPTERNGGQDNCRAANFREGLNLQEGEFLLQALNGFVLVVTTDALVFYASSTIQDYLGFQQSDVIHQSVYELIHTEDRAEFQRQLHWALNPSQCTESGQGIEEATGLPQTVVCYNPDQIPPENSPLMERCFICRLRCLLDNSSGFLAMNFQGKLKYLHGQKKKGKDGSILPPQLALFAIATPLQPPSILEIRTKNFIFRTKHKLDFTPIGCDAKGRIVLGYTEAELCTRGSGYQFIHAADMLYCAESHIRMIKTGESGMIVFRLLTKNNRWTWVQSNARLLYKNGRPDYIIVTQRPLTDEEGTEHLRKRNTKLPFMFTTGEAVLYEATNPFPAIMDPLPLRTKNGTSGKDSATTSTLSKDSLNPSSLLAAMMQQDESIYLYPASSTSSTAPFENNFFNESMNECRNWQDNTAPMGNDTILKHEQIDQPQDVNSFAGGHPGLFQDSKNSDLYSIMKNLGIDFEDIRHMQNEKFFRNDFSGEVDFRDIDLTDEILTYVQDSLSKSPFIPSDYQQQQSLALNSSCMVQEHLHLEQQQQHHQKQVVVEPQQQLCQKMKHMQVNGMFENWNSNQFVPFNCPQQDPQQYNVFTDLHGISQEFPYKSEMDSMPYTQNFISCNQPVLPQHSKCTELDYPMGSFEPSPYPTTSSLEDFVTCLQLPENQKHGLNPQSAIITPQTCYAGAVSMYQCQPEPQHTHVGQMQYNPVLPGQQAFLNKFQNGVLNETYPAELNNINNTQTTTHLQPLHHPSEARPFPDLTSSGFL
SUMO Mot1 rescue – yeast Mot1-301 growth rescue at high temperature, primary screen, SUMOylation pathway inhibitor project, S. cerevisiae, ATP luminescence, 38.5C; 320,000 compounds, 1% hits; growth rescue, % at 18.8 µM; S. cerevisiae Mot1-301 growth rescue; percent above DMSO median, 100 means doubled;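 active means every valid replicate shows activation above 250% relative to neutral control wells; inactive means the rest, any valid replicate at or below 250%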;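 further: OY570 slx delta 5 strain wells were the positive control but not used for scaling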
GRIN3A LBD mod – binders of NR3A ligand-binding domain, primary screen, biophysical, differential scanning fluorimetry, uHTS; AID 1259313, 2017; Tm shift relative to glycine control, % at 25 µM; 340,000 compounds, 2.5% hits; Glutamate receptor ionotropic, NMDA 3A (GRIN3A) ligand-binding domain; NR3A LBD differential scanning fluorimetry, Tm shift; 0% = protein alone, 100% = glycine-bound protein;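 active means melting temperature shift of at least 10% of the positive control shift, at one fixed dose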
Numbers without * were called inactive; / = not tested or not shown. An excerpt weighted towards active compounds, which were near 6.2% of everything screened.

SMILES | NTR1 ag | AI-2 QS modul | Cardio protect | AHR activator | SUMO Mot1 rescue | GRIN3A LBD mod
Cc1ccc(S(=O)(=O)N2CCN(C(=O)C3CSC4(C)CCC(=O)N34)CC2)cc1C (stereo unspecified) | 0.0 | / | 2.6 | 2.0 | -5.3 | 0.5
CCN(CC)C(=O)C1=C(C)N(Cc2ccc(F)cc2)C(=O)C(CC(=O)NCCCN(C)C)C1 (stereo unspecified) | / | / | -4.0 | / | / | /
COc1ccc(OC)c(NC(=S)NC(=O)c2ccc(Br)o2)c1 | 0.6 | 20.4 | -2.9 | 21.2 | -12.2 | 2.2
Cc1ncc([N+](=O)[O-])n1CC(=O)Nc1ccccc1Cl | / | / | -0.2 | / | / | /
O=C(CSc1nncs1)Nc1ccc(N2CCCCC2)cc1 | -1.2 | / | -19.9 | 1.7 | -10.3 | 1.7
CCOC(=O)c1cc2sccc2n1CC(=O)O | 1.7 | -2.4 | 3.2 | -5.2 | -19.3 | 1.4
Cc1c(-c2cccc(Cl)c2)nc2ccccc2c1C(=O)OCC(=O)Nc1ccc2c(c1)OCO2 | 3.6 | 14.9 | 3.1 | -6.3 | -0.6 | 21.3*
COc1ccc(NC(=O)C(OC(=O)c2ccc([N+](=O)[O-])o2)c2ccccc2)cc1Cl (stereo unspecified) | 1.4 | 11.8 | 52.4* | 2.5 | -2.5 | 1.9
Oc1cc2c(cc1C(c1ccc(Cl)c(Cl)c1)N1CCCC1)OCO2 (stereo unspecified) | 7.3 | 24.2 | -3.4 | / | / | 39.5*
COc1cc(C)c(Cl)cc1S(=O)(=O)NCc1ccco1 | 0.8 | 14.5 | 18.9 | -5.7 | -10.6 | 3.4
CC(C)Nc1ncnc2c1ncn2[C@H]1CN(C2CCCC2)C[C@@H](CO)O1 | / | / | 2.4 | / | / | /
O=C(N=C1SC2CS(=O)(=O)CC2N1c1ccccc1C(F)(F)F)C1CCCO1 (stereo unspecified) | 0.5 | 3.1 | 3.6 | -3.5 | -6.6 | -2.4
CCOC(=O)c1ccc(NC(=O)c2nc[nH]c2C(=O)N(CC)CC)cc1 | 1.2 | 2.7 | 3.3 | 29.6 | 24.1 | 1.4
COc1ccc2nc(-c3ccccc3)cc(OC)c2c1 | 5.4 | 5.2 | -8.5 | 64.4* | 33.3 | 1.3
CN(CC(=O)Nc1cccc(F)c1)CC(=O)Nc1cccc(S(=O)(=O)N2CCCCCC2)c1 | 9.0 | -0.8 | -0.2 | 3.8 | 5.2 | -2.2
Cn1c(=O)c2c(nc(C(O)c3ccccc3)n2C)n(C)c1=O (stereo unspecified) | / | / | 6.2 | / | / | 0.5
CC1=NN(c2nc(-c3ccc(Cl)cc3)cs2)C(=O)C1 | -0.1 | 32.3 | 2.5 | 7.4 | 359.0 | 19.4*
Cc1cc(C)cc(NC(=O)Nc2ccc(NC(=O)c3ccccc3O)cc2)c1 | 3.5 | 10.8 | -2.0 | 3.7 | 1.3 | 24.9*
COc1ccccc1NC(=O)c1cc(-c2ccc(OC)c(OC)c2)nc2ccccc12 | 6.4 | 18.0 | 57.4* | / | / | -1.0
COc1ccc(CN2CCN(S(=O)(=O)c3ccccc3)CC2)c(OC)c1 | 1.6 | 30.5 | -2.9 | 51.5* | 56.7 | 8.9
COc1cccc(-c2nn(C)c3sc(C(=O)NCc4ccc(C)o4)cc23)c1 | 8.3 | 10.6 | 5.1 | 44.2 | 4.6 | -4.1
O=C(N/N=C/c1cn[nH]c1-c1ccccc1)c1ccco1 | -1.7 | 10.0 | 20.6 | 65.4* | / | 0.1
Cc1ccc(CNC(=O)C2CCC(=O)N(CCCN3CCOCC3)C2)cc1 (stereo unspecified) | 0.8 | 1.6 | -7.8 | -1.5 | -22.7 | 0.3
Cc1ccc(S(=O)(=O)N(CCCN2CCCC2=O)Cc2cc3c(C)ccc(C)c3[nH]c2=O)cc1 | 1.2 | 17.3 | 18.5 | -1.1 | -3.5 | -0.6
COc1ccc(OC)c(NC(=O)NCc2cccnc2)c1 | 1.5 | 1.3 | 7.3 | 58.2* | 290.5 | -0.7
SMILES | NTR1 ag | AI-2 QS modul | Cardio protect | AHR activator | SUMO Mot1 rescue | GRIN3A LBD mod
O=C(COC(=O)CCN1C(=O)/C(=C\C=C\c2ccccc2)SC1=S)Nc1ccc(Br)cc1 | 0.3 | 12.3 | 1.4 | -1.5 | -12.3 | 10.1*
COc1ccccc1NS(=O)(=O)c1cc(NC(=O)CCc2nc3ccccc3c(=O)[nH]2)ccc1C | 0.9 | / | 94.3* | 6.7 | 6.3 | -1.0
O=C(N/N=C/c1cn(CC(=O)N2CCOCC2)c2ccccc12)c1cccnc1 | -1.4 | 2.8 | 8.1 | 10.9 | -6.5 | 1.8
Cn1c(=O)c2[nH]c(NN=Cc3ccc(Br)cc3)nc2n(C)c1=O | / | / | 57.5* | / | / | -4.3
O=C(Cn1cc(CNC(=O)C2CCCCC2)nn1)Nc1cc(C(F)(F)F)ccc1Cl | 0.1 | / | -3.0 | 1.7 | -11.1 | -9.8
CCn1nnc(-c2ccccc2NS(=O)(=O)c2ccc(C(=O)OC)cc2)n1 | 0.9 | -0.9 | -7.9 | -0.2 | -14.4 | 12.2*
CCn1c(SCC(=O)Nc2nc(C)c(C)s2)nc2cccnc21 | 1.6 | 31.5 | 0.0 | 52.4* | 17.8 | 0.1
COc1cc(C(=O)Nc2cc3c(cc2N2CCCCC2)n(C)c(=O)n3C)cc(OC)c1OC | 1.9 | 5.6 | 53.2* | 14.3 | 15.6 | -5.8
CCOC(=O)c1ccc(NC(=O)c2ccc(NC(=O)c3ccccc3)cc2)cc1 | -1.1 | 16.8 | -5.5 | -2.2 | 65.4 | 30.2*
CC(=O)OCC(=O)Nc1ccc(Br)c(C)c1 | 1.3 | 10.4 | -4.9 | 3.2 | 10.3 | 0.1
NC(=O)c1ccccc1OCC(=O)Nc1cccnc1Cl | -0.2 | / | 52.6* | 1.5 | 116.8 | -0.9
COc1ccc(OC)c(/C=C/c2ccc3cccc(O)c3n2)c1 | 8.0 | 6.1 | 61.1* | 11.1 | 3.9 | /
Cc1ccc(NC(=O)c2ccccc2)cc1 | -0.1 | 15.5 | -7.9 | -2.0 | 11.3 | 6.4
COc1ccc(NC(=O)C2CCCN2S(=O)(=O)c2ccc3c(c2)C(C)(C)C(=O)N3C)cc1 (stereo unspecified) | / | / | 2.4 | / | / | /
CCc1cc2ccccc2nc1SCC(=O)NC1CCCC1 | -0.6 | 37.8 | -8.5 | 2.5 | 7.2 | -3.6
CSc1ccccc1OCc1cc(C(=O)N(C)Cc2nonc2C)no1 | -0.2 | -0.6 | -2.2 | 18.9 | 2.5 | 13.1*
O=[N+]([O-])c1cc(Cl)ccc1N1CCCC1 | 0.5 | -8.5 | 4.7 | 11.6 | 4.2 | -1.4
CC1(NC(=O)CCc2nc3ccccc3c(=O)[nH]2)CCS(=O)(=O)C1 (stereo unspecified) | 0.6 | 22.6 | 50.8* | -1.3 | 79.2 | -0.6
N#CC1=C(N)Oc2cc(N)ccc2C1c1ccccc1Cl (stereo unspecified) | 1.3 | 27.4 | -2.0 | / | -17.6 | -1.4

From PubChem
